# Screens (PubChem)
# This is a sample that favours compounds with a hit; in the whole collection about 21% have one here.
# Shiga inhibitor: inhibitors of Shiga toxin in Vero cells. AID 2315. 9.2% of 290,000 active. Vero cells, Shiga toxin protein synthesis inhibition reporter. inhibition, % at 38.7 µM; in the data active = inhibition mostly above about 28%, no sharp cut-off; inactive = mostly below about 43%; note: 0% is about no effect
# Cycloheximide cs: affects cycloheximide protein synthesis inhibition readout, counter-screen | 12% of 300,000 active | max response, % | cell reporter, cycloheximide protein synthesis inhibition counterscreen | AID 2314; in the data active = max response mostly above about 13%, no sharp cut-off; inactive = mostly below about 14%; note: read at 38.3 µM for the half of the compounds with a filed dose; 0% is about no effect
# Pf growth 96h: P. falciparum growth inhibition at 96 hour, primary screen for plastid delayed-death inhibitors | P. falciparum luciferase reporter growth, 96 h | Potency, µM (series often up to 28.7 µM), without a hit: at the top dose activity change, negative = inhibition, hits mostly inhibitors | 6.9% of 320,000 active | AID 504834; note: potency is the fitted concentration of half-maximal effect; % is set by controls: 0 for no effect and ±100 for the full control effect
#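 P. falciparum expressing integrated firefly luciferase grown in erythrocytes (2% hematocrit, 0.05% parasitemia final) with compounds for 96 hours at 37 C, 5% CO2. Growth inhibition read as loss of luminescence after adding luciferase detection reagent.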
# Pf growth 48h: inhibits P. falciparum growth in the first generation, 48 h; P. falciparum luciferase growth in erythrocytes, 48 h; Potency, µM (top dose mostly 28.7 µM), for inactives: at the top dose activity change, negative = inhibition, usual class: inhibitors; 5.9% of 310,000 active; AID 504832; note: potency is the fitted concentration of half-maximal effect; % is set by controls: 0 for no effect and ±100 for the full control effect
#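 Growth was read as firefly luciferase luminescence after a 48 h, 37 C, 5% CO2 exposure of compounds to reporter-bearing P. falciparum cultures (0.1% parasitemia, 2% hematocrit final) in Albumax-supplemented RPMI 1640.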
# Numbers without * were called inactive; ? = inconclusive; / = not tested or not shown; [ ] = remark or other dose. Unless noted, calls come from the whole dose curve; as a rule, active = well fitted inhibition curve with a large enough effect; inconclusive = small, poorly fitted or top-dose-only effect, or another doubt; inactive = no such curve, though single readings can be large or run the other way.
SMILES,Shiga inhibitor,Cycloheximide cs,Pf growth 96h,Pf growth 48h
Cc1cc(CN2CCN(CC(=O)Nc3cc(Cl)ccc3-n3cncn3)CC2)no1,/,/,2.1µM*,2.1µM*
O=C(NCc1ccccc1)c1ccc(Br)cc1,25,10,?,16%
COc1ccc(CC(=O)Nc2ccc3c(c2)CCC3)cc1,4,16,456%,17%
CCOC(=O)C1=C(CS(=O)(=O)c2ccccc2)NC(=O)NC1c1cc(OC)c(O)c(OC)c1 (stereo not drawn),2,-1,2.6µM*,17%
CCOC(=O)C1CCN(c2nc3c(C)cccn3c(=O)c2/C=C(\C#N)S(=O)(=O)c2ccccc2)CC1,-10,-5,?,9.3µM*
Cc1cc(C)c(S(=O)(=O)c2cccc(C)c2C)c(=O)[nH]1,1,-2,-19%,-1%
COc1ccc(CCC(=O)Nc2ccc(-c3noc(-c4ccc(OC)c(OC)c4)n3)cc2)cc1,14,11,-17%,?
COc1ccccc1NC(=O)COC(=O)c1ccccc1C(=O)N1CCN(c2ccccc2)CC1,-8,-2,-20%,?
NS(=O)(=O)c1ccc(NNC(=O)c2ccccc2C(=O)O)cc1,89,29*,10%,6%
CN(C(=O)CSc1nnc(C2CC2)n1C1CC1)C1(C#N)CCCCC1,/,/,5%,10%
CC(=O)N1CCN(c2ccccc2NC(=O)COc2ccc(Cl)cc2Cl)CC1,-10,-2,/,10µM*
Cc1ccc2nc(-c3ccc(NS(=O)(=O)c4ccc(F)cc4)cc3)sc2c1,159*,52*,140%,163%
Cc1cc(C)c(C)c(S(=O)(=O)N2CCC(C(=O)NCC(c3ccccc3)N(C)C)CC2)c1C (stereo not drawn),2,-4,-28%,?
CCO[C@@H]1OC(C(=O)N2CCCCCCC2)=C[C@H](C2CCCCC2)[C@H]1CCCO,-6,1,?,10µM*
COc1ccc(-n2nnnc2-c2ccc(S(C)(=O)=O)cc2Cl)cc1,-8,-3,5%,-14%
Clc1cccc(Cl)c1COn1nnc2ccccc21,37,25*,?,/
C=CCNc1nc(Nc2ccccc2F)nc(OCC)n1,123*,47*,10%,225%
CC(Sc1ccc(S(=O)(=O)N2CCCCCC2)cn1)C(N)=O (stereo not drawn),/,/,-13%,-2%
O=C(COC(=O)c1cccnc1Cl)Nc1cc(S(=O)(=O)N2CCCCCC2)ccc1Cl,/,/,-9%,?
Cc1nnsc1-c1c(C(=O)Oc2ccccc2)c(C)nn1-c1ccccc1,-14,1,13µM*,9.3µM*
Cc1ccc(NC(=S)Nc2cccc3cnccc23)c(C)c1,24,15,1%,-8%
O=C(C1CCCN(Cc2cccnc2)C1)N1CCCCC1 (stereo not drawn),-13,22*,?,-5%
O=C(NN1CCCCC1)c1ccccc1,-3,8,32%,-1%
O=C(NC(=S)Nc1ccc2c(c1)OCCO2)c1ccccc1,73*,55*,15%,-10%
O=C(/C=C/c1ccccc1)Nc1sc2c(c1C(=O)O)CCC2,41*,25*,72%,50%
SMILES,Shiga inhibitor,Cycloheximide cs,Pf growth 96h,Pf growth 48h
O=C(/C=C/Nc1ccc(OC(F)(F)F)cc1)C(F)(F)F,-12,-3,154%,38%
Cc1ccc(S(=O)(=O)N(C)c2ccccc2C(=O)N2CCOCC2)cc1,-4,-1,-25%,71%
O=C(/C=C/c1c(F)cccc1Cl)Nc1ncccn1,61*,57*,?,204%
COc1ccc(C(CNC(=O)c2cc3c(s2)CCC(C)C3)N2CCOCC2)cc1 (stereo not drawn),/,/,?,12µM*
COc1cc(/C=N/NC(=O)NC23CC4CC(CC(C4)C2)C3)ccc1O,37*,8,?,?
COc1ccc(-c2nn(-c3ccccc3)cc2C(=O)N/N=C/c2ccc([N+](=O)[O-])o2)cc1,-22,5,4%,2.6µM*
O=C(Cn1nnc(-c2ccc(N3CCOCC3)cc2)n1)OC1CCCCC1,15,2,7.4µM*,235%
CCOc1ccccc1CSc1nc2ccccc2[nH]1,22,19*,?,?
Cc1cc(C(=O)COc2cc(F)ccc2[N+](=O)[O-])c(C)n1C1CC1,18,21,1%,-29%
Cc1ccc(/C=C/C(=O)O)cc1S(=O)(=O)NCc1ccco1,-10,6,-6%,32%
Cc1ccc(OCC(=O)OCC(=O)c2ccccc2)cc1C,-5,0,?,17%
N#Cc1nc(/C=C/c2ccccc2)oc1NCCCN1CCOCC1,83*,33*,19%,22%
Cc1ccccc1-n1nc2c(c1NC(=O)c1cc3ccccc3o1)CS(=O)(=O)C2,/,/,-16%,?
CCOC(=O)C1=NN(C(=O)c2ccc(C)cc2)C(O)(c2ccc(Cl)cc2)C1 (stereo not drawn),32,31,/,-1%
CC(=O)Nc1ccc(NC(=O)CSc2cn(CC(=O)N3CCOCC3)c3ccccc23)cc1,-7,2,?,?
COc1ccc(/C(=N\Nc2ccccc2C(=O)O)c2ccccc2)cc1,169*,29*,?,60%
Clc1ccc(Cn2nnc(-c3ccc(N4CCOCC4)cc3)n2)cc1,-14,-5,/,8%
CN(C)c1ccc(C(CNS(=O)(=O)c2ccc([N+](=O)[O-])cc2)N2CCCC2)cc1 (stereo not drawn),/,/,?,44%
COc1ccc2sc(-c3ccccc3OC)c(-c3ccc(O)cc3)c2c1,/,/,2.3µM*,?
CCOC(=O)c1sc2nc3c(cc2c1N)COC(C)(C)C3,29*,38*,15%,270%
CCOC(=O)CCCNC(=O)CSc1nc2ccc(OCC)cc2[nH]1,-4,5,-7%,?
O=[N+]([O-])c1ccc(Cl)cc1Sc1cccc2cccnc12,-7,-3,-15%,-25%
Cc1ccc(N2C(=O)CN(Cc3sccc3C)C2=S)cc1C,6,5,-10%,12µM*
CC(C)Oc1cc(O)c2c(=O)c(-c3ccc(O)cc3)coc2c1,82*,30*,2.9µM*,86%
NS(=O)(=O)c1ccc(N/C=C\C(=O)c2ccc3ccccc3c2)cc1,18,31*,22%,35%
O=C(COc1ccccc1Cl)NCCNC(=O)c1cccnc1,-5,-2,36%,13%
CCN(c1ccccc1)S(=O)(=O)c1ccc(C(=O)N(C)CCc2ccc(OC)c(OC)c2)cc1,-8,-6,?,?
Cc1nn(-c2ccccc2)c(C)c1C(=O)OCC(=O)N(C)C1CCS(=O)(=O)C1 (stereo not drawn),61*,33*,169%,139%
CCCCN(CCCC)CC(O)CN(c1cc([N+](=O)[O-])ccc1OC)S(=O)(=O)c1ccccc1 (stereo not drawn),-5,-3,?,13µM*
CCOC(=O)c1ncn2c1[C@@H]1CCNC1C(=O)c1cc(OC)ccc1-2 (stereo partly drawn),/,/,-11%,-7%
